In PubChem BioAssay AID2540 (Sanford-Burnham Center for Chemical Genomics, 2010):
The whole screen tested about 330,000 compounds, of which about 4,100 (1.2%) were called active. Rule as the data show it: active = inhibition above about 50%; inactive = the rest. The entries come from a sample that favours actives as a whole.

molecular target: Sentrin-specific protease 8 (Homo sapiens) (UniProt Q96LD8); assay: blockers of human SENP8 peptidase activity – biochemical, luminescence, primary screen (AID 2540); details: purified SENP8, Z-RLRGG-aminoluciferin cleavage, at 10 µM, stronger effect = higher value
Sequence (Q96LD8 whole entry, looked up): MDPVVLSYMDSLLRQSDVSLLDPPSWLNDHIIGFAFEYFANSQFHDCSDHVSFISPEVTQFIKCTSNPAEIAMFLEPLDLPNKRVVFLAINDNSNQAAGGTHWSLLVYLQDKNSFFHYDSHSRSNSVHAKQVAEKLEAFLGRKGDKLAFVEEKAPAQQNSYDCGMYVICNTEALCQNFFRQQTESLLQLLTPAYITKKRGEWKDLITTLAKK

Compound | inhibition
CCCOc1ccc(CNC(=O)C2CCN(c3nn4c(=O)cc(C)nc4s3)CC2)cc1 | 7.56% (inactive)
COc1ccc(N(CC(=O)NCCSCc2cccc(Cl)c2)S(C)(=O)=O)cc1 | 4.81% (inactive)
COc1ccc(NC(=O)CNc2cc(S(=O)(=O)N3CCOCC3)ccc2N2CCOCC2)c(OC)c1 | 7.93% (inactive)
c1ccc2[nH]c(-c3nc4ccccc4[nH]3)nc2c1 | 92.4% (active)
Clc1ccc(-c2csc(-c3ccncc3)n2)cc1 | -22.5% (inactive)
O=C(Nc1ccn(Cc2ccccc2)n1)c1n[nH]c([N+](=O)[O-])c1Cl | 97.2% (active)
Cc1ccc(CNC(=O)[C@@H](NC(=O)Cc2ccccc2)C(C)C)cc1 | 2.25% (inactive)
Cc1nn(CC(=O)Nc2ccc(C#N)cc2)c(C)c1[N+](=O)[O-] | -9.74% (inactive)
Nc1ccc(N=Nc2ccccc2Cl)c(N)n1 | 72.7% (active)
CCN(C(=O)CSc1nnc(-c2ccncc2)o1)c1ccccc1 | -5.88% (inactive)
O=C(c1ccco1)N1CCN(C(=S)Nc2cc(F)cc(F)c2)CC1 | 2.74% (inactive)
O=C(O)c1cc(S(=O)(=O)N(Cc2ccccc2)c2ccccc2)ccc1Cl | 3.75% (inactive)
CC1(C)CC(N(Cc2ccccc2)C(=O)Cc2ccccc2)CCO1 (configuration not stated) | -3.89% (inactive)
COc1ccc(OC)c(NC(=O)Cn2c(=O)oc3ccccc32)c1 | -1.75% (inactive)
COc1ccc([N+](=O)[O-])cc1NC(=O)C(C)OC(=O)C1c2ccccc2Oc2ccccc21 (configuration not stated) | -5.39% (inactive)
CC(C)(C)C(=O)CSc1ccc(S(=O)(=O)N2CCCC2)cn1 | 0.226% (inactive)
O=C(NCCOc1cccnc1)c1ccc(OC2CCN(Cc3ccccn3)CC2)cc1 | -5.27% (inactive)
CC(=O)c1ccc(OCCCC(=O)Nc2ccc(C)c(S(=O)(=O)N3CCOCC3)c2)cc1 | 8.63% (inactive)
CC12CCC(=O)N1C(C(=O)Nc1ccc(F)c(F)c1F)CS2 (configuration not stated) | -5.83% (inactive)
Nc1[nH]c(=S)nc2nc(-c3ccccc3)c(-c3ccccc3)nc12 | -9.6% (inactive)
CN(c1ccc2nc3ccccc3c(=O)n2n1)C1CCCCC1 | 92.6% (active)
NC(=O)c1ccc(Nc2ccc3nonc3c2[N+](=O)[O-])cc1 | 2.67% (inactive)
